Results on 16 molecules are retold here after PubChem BioAssay (NCATS).

Inconclusive results are not listed. A call without a number means that no potency is given here. Active and inactive are the calls of the source. The call rests on the fitted dose curve; in most records, active means well fitted inhibition curve with a large enough effect; inconclusive means small, poorly fitted or top-dose-only effect; inactive means flat fitted curve, though single readings scatter.

The assay concerns CP203. Kind of assay: qHTS profiling for inhibitors of Plasmodium falciparum proliferation (AID 504749). Further: nearly all actives have a fitted effect of over 60% in size. The conditions noted are these: P. falciparum in erythrocytes, SYBR Green DNA, 72 h; series mostly up to 28.7 µM. In outline: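 P. falciparum-infected erythrocytes (0.3% parasitemia, 2.5% hematocrit final) were exposed to compounds for 72 h at 37 C in 5% CO2, then lysed with SYBR Green buffer overnight at room temperature; parasite DNA fluorescence was normalized to artemisinin and DMSO controls.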
(In general: Quantitative high-throughput screening tests each substance at several concentrations.)
As to `COC(=O)CCC[N+](C)(C)C`, the Potency result is “inactive”.
Under `[O]=[Bi][O][Bi]=[O]` stands “inactive”; under `C[C@]12CC[C@@H]3c4ccc(OC(=O)c5ccccc5)cc4CC[C@H]3[C@@H]1CC[C@@H]2O`, “inactive”.
Under `Cc1ccc(C(C)(C)c2ccc(C)cc2)cc1` stands “inactive”.
Under `FC(F)OC(Cl)C(F)(F)F` (stereo unspecified) stands “inactive”.
As for `CC(CCc1ccc(O)cc1)NCC(O)c1ccc(O)cc1` (stereo unspecified), the Potency result is “inactive”.
With `CC1=C(/C=C/C(C)=C/C=C/C(C)=C/C(=O)Oc2c(C)c(C)c3c(c2C)CC[C@@](C)(CCC[C@H](C)CCC[C@H](C)CCCC(C)C)O3)C(C)(C)CCC1` the entry was “inactive”; with `O=P(O)(O)OP(=O)(O)OP(=O)(O)O`, “inactive”; with `CO/N=C(\C(=O)N[C@@H]1C(=O)N2C(C(=O)[O-])=C(C[n+]3cccc4c3CCC4)CS[C@H]12)c1csc(N)n1`, “inactive”.
For `CCCCCCCCCCCC(=O)OCC(O)CO` (stereo unspecified), the Potency result was “inactive”.
With `CS(=O)(=O)OCC(O)C(O)COS(C)(=O)=O` (stereo unspecified) the entry was “inactive”.
With `CC1=CC(=O)NS(=O)(=O)O1` the entry was “inactive”; with `O=C(O)CCCC/C=C(\c1ccccc1)c1cccnc1`, “inactive”; with `CCN(CC)C(=S)S`, “inactive”.
Under `C[Se]CC[C@H](N)C(=O)O` stands “inactive”.
For `CC(C)[C@H](N)C(=O)OCC(CO)OCn1cnc2c(=O)[nH]c(N)nc21` (stereo partly specified), the Potency entry is “inactive”.
